# Experimental data published in the supplement of paper PMC9135407.
# “And” between values parts separate entries of the source, which are not always exact repeats. Identical values can stand only once. Counter-ions that a name gives are not always drawn. The campaign covered roughly 5,800 compounds. About 620 (11%) showed activity. What follows is part of a selection rich in actives, with near analogues and random picks from the rest. Values without a mark were called inactive.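 Rule for the calls: active = score above a cut-off or among the top three wells of a plate; in these data no inactive exceeds 0.85.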
# System: primary human hepatic stellate cells (donor 1)
# Assay: scaled lipid accumulation score (0 = DMSO-like, 1 = nortriptyline-like); higher = stronger HSC inactivation (lipid re-accumulation), active = hit call of the paper
# Conditions: 48 h
# [1] = library stock concentration: 10 mM
# [2] = library stock concentration: 15.3 mM
# [3] = library stock concentration: 80 uM
# [4] = library stock concentration: 400 uM
# [5] = library stock concentration: 2 mM
# [6] = library stock concentration: 3.33 mM
# [7] = library stock concentration: 1 mM
compound,measurement,setting,value
Nc1nc2c(ccc3ccccc32)s1,scaled lipid accumulation score,[1],≤ 0
CC1=C(C)C(=O)C(CCCCC#CCCCC#CCO)=C(C)C1=O [Docebenone],scaled lipid accumulation score,library stock concentration: 6.1 mM,≤ -0.006
CC1=C(C)C(=O)C(CCCCC#CCCCC#CCO)=C(C)C1=O,scaled lipid accumulation score,[1],0.105
same,scaled lipid accumulation score,[2],≤ -0.012
O=C(O)CCNc1cc(N2CCc3ccccc3CC2)nc(-c2cccnc2)n1,scaled lipid accumulation score,[3],≤ 0
same,scaled lipid accumulation score,[4],≤ 0
same,scaled lipid accumulation score,[5],≤ 0
same,scaled lipid accumulation score,[1],≤ 0
CC(C)(C)OC(=O)N[C@H]1CCCCC/C=C\[C@@H]2C[C@@]2(C(=O)NS(=O)(=O)C2CC2)NC(=O)[C@@H]2C[C@@H](OC(=O)N3Cc4cccc(F)c4C3)CN2C1=O [Danoprevir (ITMN-191)],scaled lipid accumulation score,[6],0.049
same,scaled lipid accumulation score,[1],≤ 0
CO[C@H]1C[C@@H]2CC[C@@H](C)[C@@](O)(O2)C(=O)C(=O)N2CCCC[C@H]2C(=O)O[C@H]([C@H](C)C[C@@H]2CC[C@@H](O)[C@H](OC)C2)CC(=O)[C@H](C)/C=C(\C)[C@@H](O)[C@@H](OC)C(=O)[C@H](C)C[C@H](C)/C=C/C=C/C=C/1C [Rapamycin],scaled lipid accumulation score,[3],≤ 0
same,scaled lipid accumulation score,[4],≤ 0
same,scaled lipid accumulation score,[7],≤ 0
same,scaled lipid accumulation score,[5],≤ 0
same,scaled lipid accumulation score,[6],≤ 0
same,scaled lipid accumulation score,[1],≤ 0
CO[C@H]1C[C@@H]2CC[C@@H](C)[C@@](O)(O2)C(=O)C(=O)N2CCCC[C@H]2C(=O)O[C@H]([C@H](C)C[C@@H]2CC[C@@H](O)[C@H](OC)C2)CC(=O)[C@H](C)/C=C(\C)[C@@H](O)[C@@H](OC)C(=O)[C@H](C)C[C@H](C)/C=C/C=C/C=C/1C [Rapamycin (Sirolimus)],scaled lipid accumulation score,[6],0.037
same,scaled lipid accumulation score,[1],≤ 0
O=C1NC(=O)c2c1c(-c1ccccc1)cc1[nH]c3ccc(O)cc3c21,scaled lipid accumulation score,[1],≤ -0.055 and ≤ -0.001
OCCN1CCN(CCCN2c3ccccc3Sc3ccc(C(F)(F)F)cc32)CC1 [Fluphenazine hydrochloride],scaled lipid accumulation score,[1],0.407
OCCN1CCN(CCCN2c3ccccc3Sc3ccc(C(F)(F)F)cc32)CC1,scaled lipid accumulation score,[1],1.34 (active)
OCCN1CCN(CCCN2c3ccccc3Sc3ccc(C(F)(F)F)cc32)CC1 [Fluphenazine dihydrochloride],scaled lipid accumulation score,,0.627
same,scaled lipid accumulation score,[1],≤ -0.07
CC(C)(O)C1CCC(C)(C2C(O)CC3(C)C4CC(OC5OC(CO)C(O)C(O)C5O)C5C(C)(C)C(OC6OCC(O)C(O)C6O)CCC56CC46CCC23C)O1 (stereo unspecified) [Astragaloside A],scaled lipid accumulation score,[6],0.019
same,scaled lipid accumulation score,[1],≤ 0
"CCCCC/C=C\C/C=C\C/C=C\CCCC/C=C\CCC(=O)O [cis-4,10,13,16-Docosatetraenoic Acid]",scaled lipid accumulation score,[7],≤ 0
CCCCC[C@H](O)/C=C/[C@H]1[C@H](O)CC(=O)[C@@H]1C/C=C\CCCC(=O)OC [Prostaglandin E2 methyl ester],scaled lipid accumulation score,[7],≤ 0
C[C@@H](NCCCc1cccc(C(F)(F)F)c1)c1cccc2ccccc12 [Cinacalcet HCl],scaled lipid accumulation score,[6],0.207
same,scaled lipid accumulation score,[1],0.351
O=C1CC(=O)c2c(Cl)c(Cl)c(Cl)c(Cl)c21,scaled lipid accumulation score,[6],≤ -0.009
same,scaled lipid accumulation score,[1],0.011
CC(C)n1cnc2c(NCCc3ccc(O)cc3)nc(-c3csc4ccccc34)nc21 [StemRegenin 1 (SR1)] [listing 1 of 2 here],scaled lipid accumulation score,[6],≤ 0
CC(C)n1cnc2c(NCCc3ccc(O)cc3)nc(-c3csc4ccccc34)nc21 [StemRegenin 1 (SR1)] [listing 2 of 2 here],scaled lipid accumulation score,[1],0.919 (active)
CC(C)n1cnc2c(NCc3ccccc3)nc(NCCO)nc21 [N9-Isopropylolomoucine],scaled lipid accumulation score,[2],≤ -0.012
CC\C=C/C=C/C=C/C=C\CCCCCCCC(=O)O [cis-Parinaric Acid],scaled lipid accumulation score,[7],0.028
CC(C)Oc1ccc(C(=O)c2ccc(NC3=NCCN3)cc2)cc1,scaled lipid accumulation score,[7],0.073
CC(=O)Nc1nc2c(Oc3cc(-c4ccc(C(F)(F)F)cc4)ncn3)cccc2s1,scaled lipid accumulation score,[6],≤ -0.009
same,scaled lipid accumulation score,[1],0.221
CCN(CC)CC1CCN(c2ncc3ncnc(Nc4ccc(F)c(Cl)c4)c3n2)CC1.Cl.Cl [BIBU 1361 dihydrochloride],scaled lipid accumulation score,[1],1.06 (active)
CN1CCC(Nc2ncc3ncnc(Nc4ccc(F)c(Cl)c4)c3n2)CC1.Cl.Cl [BIBX 1382 dihydrochloride],scaled lipid accumulation score,[1],1.61 (active)
COc1ccc(F)c(F)c1C(=O)c1cnc(NC2CCN(S(C)(=O)=O)CC2)nc1N,scaled lipid accumulation score,[6],0.082
same,scaled lipid accumulation score,[1],0.057
COc1ccc(CC(=O)NC(/N=C(\NC#N)Nc2cccc3ncccc23)C(C)(C)C)cc1OC (stereo unspecified),scaled lipid accumulation score,[1],0.014
O=C(O[C@@H]1Cc2c(O)cc(O)cc2O[C@@H]1c1cc(O)c(O)c(O)c1)c1cc(O)c(O)c(O)c1 [Epigallocatechin gallate],scaled lipid accumulation score,[3],≤ 0
same,scaled lipid accumulation score,[4],≤ 0
same,scaled lipid accumulation score,[5],≤ 0
same,scaled lipid accumulation score,[1],≤ 0
O=C(O[C@@H]1Cc2c(O)cc(O)cc2O[C@@H]1c1cc(O)c(O)c(O)c1)c1cc(O)c(O)c(O)c1 [(-)-Epigallocatechin Gallate],scaled lipid accumulation score,[7],≤ 0
Oc1nc(-c2ccc(C(F)(F)F)cc2)nc2c1CSCC2,scaled lipid accumulation score,[7],≤ 0
same,scaled lipid accumulation score,[6],≤ 0
same,scaled lipid accumulation score,[1],≤ 0 and 0.004
c1ccc(Cn2c(-c3ccc(OCC(C4CCNCC4)n4c(-c5ccccc5)nc5ccccc54)cc3)nc3ccccc32)cc1 (stereo unspecified) [Deltarasin],scaled lipid accumulation score,[6],0.766
same,scaled lipid accumulation score,[1],0.104
O=c1[nH]c(=S)[nH]c(-c2ccccc2)c1Cc1c(O)ccc2ccccc12 [Cambinol],scaled lipid accumulation score,[1],0.124
Cc1nc(Nc2n[nH]c3c2CN(C(=O)N[C@H](CN(C)C)c2ccccc2)C3(C)C)c2sccc2n1 [listing 1 of 2 here],scaled lipid accumulation score,[1],0.887 (active)
Cc1nc(Nc2n[nH]c3c2CN(C(=O)N[C@H](CN(C)C)c2ccccc2)C3(C)C)c2sccc2n1 [listing 2 of 2 here],scaled lipid accumulation score,[3],≤ -0.016
same,scaled lipid accumulation score,[4],0.092
same,scaled lipid accumulation score,[5],0.522
same,scaled lipid accumulation score,[6],≤ -0.009
same,scaled lipid accumulation score,[1],0.594
CC(C)CC(=O)Nc1n[nH]c2c1CN(C(=O)C1CCN(C)CC1)C2(C)C,scaled lipid accumulation score,[3],≤ 0
same,scaled lipid accumulation score,[4],0.21
same,scaled lipid accumulation score,[5],0.029
same,scaled lipid accumulation score,[6],0.199
same,scaled lipid accumulation score,[1],≤ 0 and 0.015
Cc1nn(C)c(COc2ccc(N3CCN(S(=O)(=O)N(C)C)CC3)cc2)c1-c1cccc2c(CCCOc3cccc4ccccc34)c(C(=O)O)n(CCN3CCOCC3)c12,scaled lipid accumulation score,[3],≤ -0.001
same,scaled lipid accumulation score,[4],≤ -0.001
same,scaled lipid accumulation score,[5],≤ -0.001
same,scaled lipid accumulation score,[1],≤ -0.001
CCCCCCCCCCCCCCCCCCN(CCCCCCCCCCCCCCCCCC)CCCN(CCO)CCO [Avridine],scaled lipid accumulation score,[1],≤ 0
N[C@@H](Cn1ccc(=O)c(O)c1)C(=O)O [L-Mimosine from Koa hoale seeds],scaled lipid accumulation score,[1],≤ 0
c1cc(OCCN2CCCCC2)cc(-c2n[nH]c3ccc(-c4ncn[nH]4)cc23)c1,scaled lipid accumulation score,[1],1.72 (active)
O=C(c1ccc(OCCN2CCCCC2)cc1)c1c(-c2ccc(O)cc2)sc2cc(O)ccc12 [Raloxifene HCl],scaled lipid accumulation score,[6],≤ 0
same,scaled lipid accumulation score,[1],0.575
O=C(c1ccc(OCCN2CCCCC2)cc1)c1c(-c2ccc(O)cc2)sc2cc(O)ccc12,scaled lipid accumulation score,[1],0.798
c1ccc(-c2nn3c(c2-c2ccnc4cc(OCCN5CCOCC5)ccc24)CCC3)nc1,scaled lipid accumulation score,[3],≤ -0.001
same,scaled lipid accumulation score,[4],≤ -0.001
same,scaled lipid accumulation score,[5],≤ -0.001
same,scaled lipid accumulation score,[1],≤ -0.001
O=C(OCCN1CCCCC1)c1c[nH]c2ccccc12,scaled lipid accumulation score,[1],0.289
Cl.c1cc(OCCN2CCCCC2)cc(-c2n[nH]c3ccc(-c4nc[nH]n4)cc23)c1,scaled lipid accumulation score,[1],1.28 (active)
c1cc(OCCN2CCCCC2)cc(-c2n[nH]c3ccc(-c4nnc[nH]4)cc23)c1,scaled lipid accumulation score,[3],≤ -0.016
same,scaled lipid accumulation score,[4],≤ -0.016 and ≤ -0.005
same,scaled lipid accumulation score,[5],≤ -0.016 and 0.022
O=C(c1ccc(OCCN2CCCCC2)cc1)c1c(-c2ccc(O)cc2)sc2cc(O)ccc12 [Raloxifene hydrochloride],scaled lipid accumulation score,,0.032
same,scaled lipid accumulation score,[1],0.661 and 0.376
CCCCC[C@H](O)/C=C/C1=C(C/C=C\CCCC(=O)O)C(=O)CC1 [Prostaglandin B2],scaled lipid accumulation score,[7],≤ 0 and ≤ -0.021
CC(=N)NCCCC[C@H](N)C(=O)O [L-NIL hydrochloride],scaled lipid accumulation score,[1],0.025
CCCCCCCCCCCC(=O)c1nc2ncccc2o1,scaled lipid accumulation score,[7],≤ 0
CCCCC/C=C\C/C=C\CCCCCCCC(=O)NCC(=O)O [N-linoleoylglycine],scaled lipid accumulation score,[7],≤ -0.021
CCCCC(CC)COc1ccc(-c2nc(-c3ccc(OC)cc3)nc(-c3ccc(OCC(CC)CCCC)cc3O)n2)c(O)c1 (stereo unspecified),scaled lipid accumulation score,[1],≤ 0
"CCCCCC=CCC=CCCCCCCCCCC(=O)O [11(Z),14(Z)-Eicosadienoic Acid]",scaled lipid accumulation score,[7],≤ 0
Oc1ccc(Nc2nc(-c3ccc(Cl)cc3)cs2)cc1 [Sphingosine Kinase Inhibitor 2],scaled lipid accumulation score,[7],0.058
Cc1cccc(Nc2nc(-c3ccncc3)cs2)c1 [listing 1 of 2 here],scaled lipid accumulation score,[7],≤ 0
Cc1cccc(Nc2nc(-c3ccncc3)cs2)c1 [listing 2 of 2 here],scaled lipid accumulation score,[6],0.881 (active)
same,scaled lipid accumulation score,[1],1.24 (active)
Oc1ccc(Nc2nc(-c3ccc(Cl)cc3)cs2)cc1,scaled lipid accumulation score,[3],≤ -0.001
same,scaled lipid accumulation score,[4],≤ -0.001
same,scaled lipid accumulation score,[5],≤ -0.001
same,scaled lipid accumulation score,[6],≤ -0.009
same,scaled lipid accumulation score,[1],0.141 and 0.011
